# Results filed as inconclusive are left out. The source made the active and inactive calls. The call rests on the fitted dose curve; in most records, active means well fitted curve in the direction sought with a large enough effect; inconclusive means small, poorly fitted or top-dose-only effect, or another doubt; inactive means no such curve, though single readings can be large or run the other way.
# Test: qHTS for Inhibitors of Ubiquitin-specific Protease USP2a Using CHOP2 as the Reporter: K633 Counterscreen (AID 652168); further: % of control where 0% means no effect
# Details: No-enzyme DiUb K48 IQF substrate fluorescence interference, kinetic; series mostly up to 57.5 µM; activity change, negative = inhibition: at the top concentration
# In short: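 Cell-free interference counterscreen without USP2a: compounds pinned into enzyme-free buffer (20 mM Tris pH 8, 2 mM beta-mercaptoethanol, 0.05% Chaps), then DiUb K48-4IQF substrate added (100 nM stock); fluorescence read kinetically, Ex 525/Em 598.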
Compound,"activity change, negative = inhibition",outcome
Cc1ccc(S(=O)(=O)Nc2cnccc2C(=O)Nc2nc(-c3ccncc3)cs2)cc1,-6.28% (inactive),
Cc1ccc(S(=O)(=O)Nc2ccccc2C(=O)Nc2nc(-c3ccccc3)c(Br)s2)cc1,-10.5% (inactive),
Cc1ccc(S(=O)(=O)Nc2cnccc2C(=O)Nc2ccc(-c3nc4ccccc4[nH]3)cc2)cc1,-3.14% (inactive),
O=C(Nc1ccc([S+](=O)([O-])Nc2nccs2)cc1)c1ncn[nH]1,2.09% (inactive),
COc1ccc(-c2csc(NC(=O)c3ccccc3NS(=O)(=O)c3ccc(C)cc3)n2)cc1,-8.18% (inactive),
CCCCCC1CCC(C(=O)Nc2ccc(S(=O)(=O)Nc3nccs3)cc2)CC1 (stereo not given),,inactive
CCOC(=O)C1CCC(C(=O)Nc2ccc([S+](=O)([O-])Nc3nccs3)cc2)CC1 (stereo not given),-2.27% (inactive),
Cc1ccc([S+](=O)([O-])n2cc(-c3ccc(-c4ccccc4)cc3)c3ccccc32)cc1,-7.93% (inactive),
Cc1ccc(S(=O)(=O)Nc2cnccc2C(=O)Nc2ccc(S(=O)(=O)Nc3nccs3)cc2)cc1,-6.95% (inactive),
O=C(Nc1ccc(S(=O)(=O)Nc2nccs2)cc1)c1ccncc1,0.79% (inactive),
Cc1ccc(S(=O)(=O)Nc2ccccc2C(=O)Nc2nc(-c3ccc(Cl)cc3)cs2)cc1,-10.5% (inactive),
COC(=O)c1ccc(NC(=O)c2cc(-c3ccc(C)c(C)c3)nc3ccccc23)cc1,-22.1% (inactive),
O=C(O)c1cccc(S(=O)(=O)Nc2nccs2)c1,-2.85% (inactive),
O=C(Cc1ccccc1)Nc1ccc(S(=O)(=O)Nc2nccs2)cc1,4.15% (inactive),
CCNC(=O)C1CCC(C(=O)Nc2ccc([S+](=O)([O-])Nc3nccs3)cc2)CC1 (stereo not given),2.1% (inactive),
